Measurements reported in the supplement of paper PMC11417369.
In all, about 25,000 sequences were measured (“ln(normalized median fluorescence intensity)”: median about 9.3, highest 2% from about 10 on). The full list was thinned out, with the highest values kept by preference.

System: PF3D7_0420300 AP2 domain 1 (GST-tagged)
Experiment: gcPBM binding intensity (ln(normalized median fluorescence intensity)); higher = stronger DNA binding
How it was run: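 After 1 h on an Agilent 4 × 180k array of primer-extended double-stranded 36-bp intergenic genomic probes and negative controls, bound GST-tagged P. falciparum DNA-binding domains were detected with Alexa488 anti-GST antibody and scanned at 488 nm. The domains had been expressed in E. coli, and binding took place in 1× PBS with 1% milk, 0.2 mg/ml BSA, 0.5% salmon testes DNA and 0.03% Triton X-100. Binding intensity is the highest Masliner-normalised natural-log median intensity across replicate spots of either probe orientation.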

Row | Sequence | gcPBM binding intensity (ln)
1 | TATATATATAGACACACACACACATATATATATATA [CACACA_site9366] | 10
2 | AACACCCATGGACACACACACATATATATATATATA [CACACA_site5809] | 9.92
3 | AACAAATACAGACACACACACACACTAATAAAAAAA [CACACA_site8067] | 10.3
4 | ACATATTATAGGAATACACACAAAAACTTATCGGTA [CACACA_site7587] | 9.87
5 | TATAAAAAATAATACACACACATGGCGACAAAATAA [CACACA_site2420] | 10.2
6 | TTAACAAAGAAACACACACACACACCCAAAAAAAAA [CACACA_site516] | 10.2
7 | AAAAATAAATAAGACACACACAAAAAAAAAAAAAAA [CACACA_site1432] | 9.54
8 | CAAAATAATATATATACACACACACCGATATATATA [CACACA_site8082] | 10.2
9 | TATAAATATACACCCACACACATATATATATATATA [CACACA_site3745] | 9.66
10 | AGAAATATATCTATTTGTCCGTATATTCATATTTAT [XGTACX_site8427] | 9.4
11 | CGCGCACCCAGACACACACACACACCGATATATATA [CACACA_site8687] | 10.2
12 | CTATTTCAGAAACACACACACACAAACAAACATATA [CACACA_site978] | 9.93
13 | TGGGAGCACAGACACACACACACACCGATATATATA [CACACA_site8001] | 10.2
14 | TATAGATACATATACACACACACACCGACATATATA [CACACA_site9138] | 10.3
15 | TGTAGAAATGGGTGCACACACATATAAAATCTATAT [CACACA_site7224] | 9.66
16 | GCGGCGGTATCATGCACACGTATATATTGTAACAGT [CACACA_site4958] | 9.27
17 | TAGTATAATATGAACACACACACACCCACAAAAAAA [CACACA_site2009] | 10
18 | GGCAAATTTATTATACCCACATACATACATACATAC [XGTACX_negctrl_site186] | 9.24
19 | AAAAAAATAAGACACACACACAAAAAAATAAAAATA [CACACA_site6357] | 10.1
20 | AATGTACCCACACCCACACACAAACAAATATATATA [CACACA_site2751] | 9.85
21 | AAATGAATAAATAGGTCACACACAAATATATATAAA [CACACA_site8764] | 9.91
22 | AAAAAATTAAAAATCACACATAAATATATATAAAAA [CACACA_site4192] | 9.48
23 | AAATAATATAAATACACACACACATATATAAATACA [CACACA_site4465] | 10.2

Row | Sequence | gcPBM binding intensity (ln)
24 | GCTATAAATACAGACGCACACATATACATACAGATA [CACACA_site5778] | 9.49
25 | TTTCTTATATAAGTGTACTAAAATATATATATGCAA [GTGCAC_negctrl_site546] | 9
26 | TTTTATGAAAAGTATTGTACGTATAATTTATATGTA [XGTACX_site1639] | 9.04
27 | ATATATATGTATAATCGTACAGTTAACGTATTCTTA [XGTACX_site5649] | 9.26
28 | GGACAACAAACAAACACACACAAAAAAAAAATAAAA [CACACA_site3791] | 9.84
29 | CAAGAAAAGAAACACACACACATATATATATATATA [CACACA_site3881] | 9.87
30 | TATATTTAGTAAAAAGGTACCATTCTTATTTATATT [CACACA_negctrl_site1165] | 9.13
31 | TTTTCAGAAAAGAGAAACTTTATTTTTCACAACCGA [TGCATGCA_negctrl_site389] | 8.85
32 | ATACTAAAGAAACACACACACATATATATATAGAAT [CACACA_site100] | 10.3
33 | AATATGTGAATATAATCACACACAATACGGAAACAC [CACACA_site8875] | 10.1
34 | CAAAAGGATAGGCACACACACACACCGATATATATA [CACACA_site8685] | 10.2
35 | TATATAAATATTCGTAGTACAATACAATTATAAGTA [XGTACX_site3068] | 9.15
36 | TTTCATTTCACAGACACACACACACCCTATATTTCC [CACACA_site3906] | 10.2
37 | ATAACAAAATAAAACACACACACAAATGTACAGATA [CACACA_site5358] | 10.3
38 | AATAGAACTATTACACGTACAGAACATGAATTAGTT [XGTACX_site7518] | 9.36
39 | AAATTTGGTGAAGGATGTACTTTACCTAATACTTGT [XGTACX_site4825] | 9.21
40 | TTTATACTTGTAAATGCACACATAAGATGCGACTAA [CACACA_site8662] | 9.18
41 | ATATATATATATTACACACACACAAAAAAAATAAAG [CACACA_site118] | 10.4
42 | AAAAAAAAAAAAAAAAAAAAAAAAAAATGAGATACA [GTGCAC_negctrl_site160] | 9.13
43 | ATATAAATATTAATTACACACAAAAAAAAAAAAAAA [CACACA_site6671] | 9.35
44 | AAATATATATATAGTACATGCAGTAGATAATTTAAT [TGCATGCA_site299] | 9.51
45 | ATAAATATCATATATATACACACGTAATACATAATA [CACACA_site4001] | 9.56
